Inconclusive results are not listed. Active and inactive are the calls of the source. Calls follow the shape of the dose curve; as a rule, active = well fitted inhibition curve with a large enough effect; inconclusive = small, poorly fitted or top-dose-only effect; inactive = flat fitted curve, though single readings scatter.
Test: Primary qHTS for inhibitors of nuclear receptor binding SET domain protein 2 (NSD2) in an isogenic RCH-ACV NSD2 p.E1099K mutant (9B) (AID 1645876); also: nearly all actives have a fitted effect of over 70% in size
Conditions: RCH-ACV (leukaemia line) NSD2 E1099K (9B) viability, CellTiter-Glo, 72 h; series mostly up to 44.9 µM; activity change, negative = viability loss: at the top concentration
% is scaled to controls: 0 for no effect and ±100 for the full control effect; potency is read from the fitted curve at half-maximal effect.

Question: Which “activity change, negative = viability loss” value does the source give for CC(C)(Cc1nc(-c2ccc(O)cn2)no1)C(=O)NC1=C(C(=O)O)CCCC1 here?
Answer: -23.4% (inactive)

Question: For CC(C)=CCCC1(C)/C=C/C(OC(=O)C=C(C)C)C(C)(O)/C=C/C(=O)/C(CO)=C\C1 (centres undefined), which Potency is on record?
Answer: 11.2 µM (active)

Question: For OC1C=C2C3CN(Cc4cc5c(cc43)OCO5)C2CC1O (centres undefined), which Potency is on record?
Answer: 6.49 µM (active)

Question: For CN[C@@H]1[C@H](O[C@H]2[C@H](O[C@@H]3[C@@H](O)[C@H](O)[C@@H](N=C(N)N)[C@H](O)[C@H]3N=C(N)N)O[C@@H](C)[C@]2(O)CO)O[C@@H](CO)[C@H](O)[C@H]1O, which “outcome” value is on record?
Answer: inactive

Question: For C/C=C(/C)C(=O)OC1CC(C)(C)CC2C3=CCC4C5(C)CCC(O[C@@H]6O[C@H](C(=O)O)[C@@H](O)[C@H](O)[C@H]6O[C@@H]6O[C@H](CO)[C@H](O)[C@H](O[C@@H]7OC[C@H](O)[C@H](O)[C@H]7O[C@@H]7O[C@H](CO)[C@@H](O)[C@H](O)[C@H]7O)[C@H]6O)C(C)(C)C5CCC4(C)C3(C)C(O)C(O)C12CO (some centres undefined), which Potency is on record?
Answer: 2.18 µM (active)

Question: Which “activity change, negative = viability loss” value does the source give for C=C[C@@]12COC(=O)C(=C)[C@@H]1[C@@H](O)[C@H](C(=C)C(=O)OC)[C@@H](O)C2 here?
Answer: -92.6% (inactive)

Question: Which Potency does the source give for CC(=O)O[C@@]12CO[C@@H]1C[C@H](O)[C@@]1(C)C(=O)[C@H](O)C3=C(C)[C@@H](OC(=O)[C@H](O)[C@@H](NC(=O)OC(C)(C)C)c4ccccc4)C[C@@](O)([C@@H](OC(=O)c4ccccc4)C12)C3(C)C (some centres undefined) here?
Answer: 0.004 µM (active)

Question: With CC(=O)O[C@@H]1C2=C(O)C(=O)[C@](C)(OC(C)=O)C(=O)C2=CO[C@@]12O[C@@H](C)CC[C@H]2OC(C)=O as the compound, how does the “activity change, negative = viability loss” value read?
Answer: -25.8% [at 17.3 µM] (inactive)

Question: Which Potency does the source give for C/C=C(\C)[C@@H]1C(C)=C[C@@H]2[C@H]([C@@H]1/C=C/C=C/C(=O)O)[C@@H](C)CC[C@@H]2O here?
Answer: 5.05 µM (active)

Question: For C=C(C)C(=O)OC1CC2(C)OC(=CC2=O)C(=C)CC2OC(=O)C(=C)C12 (centres undefined), which Potency is on record?
Answer: 0.8 µM (active)

Question: With COc1c2c(nc3occc13)C(CC=C(C)C)(OC)C(O)CC2 (centres undefined) as the compound, how does the “activity change, negative = viability loss” value read?
Answer: -29.2% (inactive)

Question: Which Potency does the source give for C/C1=C/CCC2=CC(OC2=O)C(C)(C)/C=C/C1=O (centres undefined) here?
Answer: 0.578 µM (active)

Question: With C=C(C)C1=C[C@@]2(C)C(=CC1=O)CC[C@@H](O)[C@@H]2C as the compound, how does the “activity change, negative = viability loss” value read?
Answer: -23.4% (inactive)

Question: For CC1(C)CCCC2(C)C1C(OC(=O)/C=C/C=C/C=O)C=C1COC(=O)C12O (centres undefined), which Potency is on record?
Answer: 7.09 µM (active)

Question: Which Potency does the source give for C=C1C(=O)O[C@@H]2C[C@H](C)[C@@H]3CC(=O)C(C)=C3C[C@H]12 here?
Answer: 4.59 µM (active)

Question: For OC[C@H]1O[C@@H](OC/C=C/c2ccc(O)cc2)[C@H](O)[C@@H](O)[C@@H]1O, which “activity change, negative = viability loss” value is on record?
Answer: -35.9% (inactive)

Question: For O=C(NO)c1cnc(N2CCN(S(=O)(=O)c3ccc4ccccc4c3)CC2)nc1, which Potency is on record?
Answer: 0.252 µM (active)

Question: For CC(C)C[C@@H]1NC(=O)[C@@H](Cc2ccccc2)NC(=O)C(CCCCCC(=O)C2CO2)NC(=O)[C@@H]2CCCCN2C1=O (some centres undefined), which Potency is on record?
Answer: 0.0709 µM (active)

Question: Which “activity change, negative = viability loss” value does the source give for C/C=C(/C)C(=O)O[C@@H]1C[C@@H](OC(=O)CC(C)C)C2(C)C3C(=O)C=C(C)C2C3C1(C)C (some centres undefined) here?
Answer: -26.3% [at 17.3 µM] (inactive)

Question: For C#Cc1cccc(Nc2nc3cc(C(=O)O)ccc3c3cncnc23)c1, which Potency is on record?
Answer: 4.09 µM (active)

Question: Which Potency does the source give for CN(C)C(=O)COC(=O)c1cc(-c2ccc(C3CCNCC3)cc2)c2ccc(-c3ccc(C(F)(F)F)cc3)cc2c1 here?
Answer: 4.59 µM (active)

Question: Which Potency does the source give for Nc1nc(Nc2ccc3c(c2)CCC(N2CCCC2)CC3)nn1-c1cc2c(nn1)-c1ccccc1CCC2 (centres undefined) here?
Answer: 1.63 µM (active)

Question: For CC(=O)O[C@H]1CC2C(COC(=O)CC(C)C)=CO[C@@H](OC(=O)CC(C)C)C2[C@]12CO2 (some centres undefined), which Potency is on record?
Answer: 7.96 µM (active)

Question: With C=C1C(=O)O[C@H]2C3=C(C)CCC[C@]3(C)C(=O)C[C@@H]12 as the compound, how does the Potency read?
Answer: 1.83 µM (active)

Question: Which Potency does the source give for CCC/C=C/C(=O)O[C@H]1CC(C)(C)CC2[C@@]13[C@H](O)C[C@]1(C)[C@@]2(CCC2[C@@]4(C)CC[C@H](O[C@@H]5O[C@H](C(=O)O)[C@@H](O)[C@H](O[C@@H]6O[C@H](CO)[C@H](O)[C@H](O)[C@H]6O[C@@H]6O[C@@H](C)[C@H](O)[C@@H](O)[C@H]6O[C@@H]6OC[C@](O)(CO)[C@H]6O)[C@H]5O[C@@H]5O[C@H](CO)[C@H](O)[C@H](O)[C@H]5O)C(C)(C)C4CC[C@]21C)O[C@H]3O (some centres undefined) here?
Answer: 1.73 µM (active)

Question: With COCCNCc1ccc(-c2cc3nccc(Oc4ccc(NC(=O)C5(C(=O)Nc6ccc(F)cc6)CC5)cc4F)c3s2)nc1 as the compound, how does the Potency read?
Answer: 2.9 µM (active)

Question: For COC(=O)N1CC2(CC2)C[C@H](C(=O)NO)[C@H]1C(=O)N1CCN(c2ccccc2)CC1, which “activity change, negative = viability loss” value is on record?
Answer: -3.28% (inactive)

Question: Which Potency does the source give for CCNC1(C(N)=O)CN(c2nc(C)nc3c(-c4ccc(Cl)cc4)c(-c4ccccc4Cl)nn23)C1 here?
Answer: 20.5 µM (active)

Question: With COc1ccccc1S(=O)(=O)Nc1ccc2c(c1)CN(C)C(=O)N2 as the compound, how does the Potency read?
Answer: 1.83 µM (active)

Question: For Cc1cc2c(F)c(Oc3ncnn4cc(OCC(C)OC(=O)C(C)N)c(C)c34)ccc2[nH]1 (centres undefined), which Potency is on record?
Answer: 9.34 µM (active)

Question: With CCc1c[nH]c2ncnc(N3CC[C@](N)(CNC(=O)c4ccc(F)cc4F)C3)c12 as the compound, how does the Potency read?
Answer: 1.63 µM (active)

Question: Which “activity change, negative = viability loss” value does the source give for COC(=O)C[C@H]1[C@]2(C)C3=C(C)[C@H](c4ccoc4)C[C@H]3O[C@@H]2[C@H](O)C2[C@](C)(C(=O)OC)C=CC(=O)[C@@]21C (some centres undefined) here?
Answer: -15.9% [at 17.3 µM] (inactive)

Question: Which Potency does the source give for CN(CC1COCCO1)S(=O)(=O)Nc1ccc2ccc3ncc(-c4cnn(C)c4)cc3c(=O)c2c1 (centres undefined) here?
Answer: 5.15 µM (active)

Question: Which Potency does the source give for CC1(C)CCCC2(C)C1C(=O)C=C(C(=O)O)C2(O)C(=O)O (centres undefined) here?
Answer: 25.8 µM (active)

Question: For C=C1C(=O)O[C@@H]2C3C(=C(C)[C@@H](O)[C@@H](OC(=O)/C(=C/C)COC(C)=O)[C@@H]12)C(=O)[C@H]1O[C@@]31C (some centres undefined), which Potency is on record?
Answer: 2.82 µM (active)

Question: Which “activity change, negative = viability loss” value does the source give for C/C=C/C=C/C(=O)O[C@@H]1C=C2COC(=O)[C@]2(O)[C@@]2(C)CCCC(C)(C)[C@H]12 here?
Answer: -18.1% (inactive)

Question: For CNc1nc(Nc2ccc(C(=O)N3CCOCC3)cc2OC)nc2[nH]cc(Cl)c12, which Potency is on record?
Answer: 4.09 µM (active)

Question: With O=S(=O)(NCc1ccccn1)c1ccc(Br)c2ccccc12 as the compound, how does the “activity change, negative = viability loss” value read?
Answer: -24.5% (inactive)

Question: For COc1ccc(C2Oc3c(OC)cc(CCCO)cc3C2COC2OC(CO)C(O)C(O)C2O)cc1OC (centres undefined), which “activity change, negative = viability loss” value is on record?
Answer: -18.5% [at 17.3 µM] (inactive)

— PubChem BioAssay (NCATS)
